Rows were chosen to be rich in hits. Some 1.6% of all compounds tested hit in one or more screens of this group.
Yeast superoxide: caloric restriction mimetics inhibiting age-related superoxide in yeast; S. cerevisiae aged cells, superoxide DHE fluorescence; hits give low values; AID 2690; superoxide response (% of plate mean), % at 10 µM; 330,000 tested, 0.18% active;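 active = superoxide response under a set limit, about three screen SD below normal, cut at about 65% in these data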;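 note: yeast aged for seven days with compound at 30 °C before DHE staining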
Efflux pump mplx: inhibitors of Candida antifungal efflux pumps expressed in yeast; 330,000 tested, 0.44% active; AID 485275; inhibition, % at 10 µM; S. cerevisiae Candida pump triplex, Nile Red efflux;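 active = plate passing quality check with inhibition over a set limit, or well fluorescence over plate mean plus 4 SD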;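 note: Nile Red retained in pooled yeast measured as flow cytometry median fluorescence; higher means more Nile Red kept so more efflux inhibition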
GRK2 aptamer HTS: inhibitors of human GRK2 displacing RNA aptamer; P25098; bead flow cytometry, FAM-aptamer displacement from GRK2; inhibition of aptamer binding, % at 10 µM; 330,000 tested, 0.59% active;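 active = inhibition of aptamer binding above 40%, roughly 3 SD of noise, on plates passing a quality check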;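 note: median bead fluorescence of bound FAM aptamer so fluorescent compounds give negative values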
ATG4B inhibitor: inhibitors of human ATG4B cysteine protease; 340,000 tested, 0.51% active; Q9Y4P1; AID 504462; ATG4B cleavage of LC3-PLA2, NBD-HPC fluorescence, 1 h; inhibition, % at 8.33 µM; in the data active = inhibition above about 40%
Target sequence (Q9Y4P1 whole entry, looked up): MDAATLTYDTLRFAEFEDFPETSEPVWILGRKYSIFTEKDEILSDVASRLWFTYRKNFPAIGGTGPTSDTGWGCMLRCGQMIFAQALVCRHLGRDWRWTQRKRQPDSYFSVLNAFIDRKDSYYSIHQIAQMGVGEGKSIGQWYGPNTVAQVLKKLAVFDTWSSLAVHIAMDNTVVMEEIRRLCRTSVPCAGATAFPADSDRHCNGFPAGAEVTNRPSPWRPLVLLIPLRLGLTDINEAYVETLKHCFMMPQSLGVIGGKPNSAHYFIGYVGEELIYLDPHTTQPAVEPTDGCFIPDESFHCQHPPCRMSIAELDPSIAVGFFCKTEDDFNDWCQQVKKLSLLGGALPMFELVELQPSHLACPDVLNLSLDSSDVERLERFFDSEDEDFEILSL
GRK2 CP1: confirmation of human GRK2 inhibitors displacing RNA aptamer; aptamer displacement, % at 10 µM; AID 504451; 2,000 tested, 4% active; shares compounds with GRK2 aptamer HTS; bead-bound GRK2, FAM-aptamer displacement, flow cytometry;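 active = aptamer displacement above 40%, near three times the noise of non-fluorescent compounds, on plates passing quality checks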;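 note: negative values mostly reflect intrinsic compound fluorescence rather than true enhancement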
Aptamer quench SP: aptamer fluorescence quenching in GRK2 counter-screen; shares compounds with GRK2 aptamer HTS; Carboxyfluorescein RNA aptamer on beads, flow cytometry quenching; hits give low values; fluorescence response (% of DMSO), % at 10 µM; 2,000 tested, under 10 active; AID 504580;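 active = compounds that quench the bead-bound fluorescent RNA probe, cutting fluorescence to under half of the solvent control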;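 note: counterscreen run without GRK2 so only probe quenching by compound is measured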
GRK2 confirm 2: confirmation of human GRK2 inhibitors binding RNA aptamer site. shares compounds with GRK2 aptamer HTS. bead-bound GRK2, FAM-aptamer displacement, flow cytometry. inhibition of aptamer binding, % at 10 µM. 360 tested, under 10 active. AID 504782;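 active = inhibition of aptamer binding above 40%, about triple the noise seen with nonglowing compounds, on plates passing quality control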;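 note: negative values mostly come from compounds that fluoresce themselves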
FAM quench CP2: counter-screen for GRK2 binding hits: quenchers of fluorescent RNA aptamer. fluorescence response vs DMSO, % at 10 µM. shares compounds with GRK2 aptamer HTS. 360 tested, under 10 active. carboxyfluorescein RNA aptamer beads, flow cytometry quenching; hits give low values;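 active = response vs DMSO under 50%, meaning signal dropped by over half, treated as fluorescence quencher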;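 note: labelled aptamer on streptavidin beads without GRK2 as a quench counter-screen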
A number is an active result; - = inactive; . = no result given.

SMILES | Yeast superoxide | Efflux pump mplx | GRK2 aptamer HTS | ATG4B inhibitor | GRK2 CP1 | Aptamer quench SP | others
Cc1ccc(S(=O)(=O)NC(=O)NCCCN2CCOCC2)cc1 | - | - | - | - | . | .
Cc1ccc2c(c1)/C(=C/c1ccco1)C(=O)N2 | - | - | 94.0 | - | - | -
O=C(CN1C(=O)COc2ccccc21)N(Cc1ccccc1)Cc1ccccn1 | - | - | - | - | . | .
CCN(CC(=O)NCc1cccs1)C(=O)c1cc(S(=O)(=O)NCc2ccccc2)ccc1C | - | - | - | - | . | .
CN(C)c1ccc(N=Nc2ccc(C(=O)O)cc2)cc1 | - | - | 54.0 | - | - | -
CCCCNC(=O)c1ccccc1SCC(=O)NC1CCCCCCC1 | - | - | 61.0 | - | - | -
Cn1c(N2CCN(C(=O)NCc3ccccc3)CC2)nc2ccccc21 | - | - | - | - | . | .
Cc1ccccc1NC(=O)N1CCN(C/C=C/c2ccccc2)CC1 | - | - | 66 | - | - | -
NNC(=O)c1ccccc1CO | - | - | - | - | . | .
O=C(COc1ccc([N+](=O)[O-])cc1)Nc1ccc(CN2CCOCC2)cc1 | - | - | - | - | . | .
O=C(Nc1cccc(O)c1)c1cc(-c2cccs2)on1 | - | - | - | - | . | .
Cc1ccc(CN2CCN(CC(=O)N=Nc3c(O)[nH]c4ccccc34)CC2)cc1 | - | - | - | - | . | .
Cc1cccn2c(=O)c3cc(S(=O)(=O)c4ccccc4)c(=N)n(Cc4ccco4)c3nc12 | - | - | - | - | . | .
CCC(=O)Nc1nnc(SCC(=O)Nc2ccc3c(c2)OCO3)s1 | - | - | - | - | . | .
CCCn1cnc2cc(NCc3ccc(Br)cc3)ccc21 | - | - | - | - | - | -
Cc1ccc(C2=NC3(CCCCC3)N=C2SCC(=O)Nc2ccc3c(c2)OCCO3)cc1 | - | - | - | - | . | .
O=C(CSc1cnc2ccccc2n1)NC1CCCC1 | - | - | 81.0 | - | - | -
COc1cc(C(=O)Nc2c(C(=O)O)[nH]c3ccc(Br)cc23)cc(OC)c1OC | - | - | - | - | . | .
CN(C)c1ccc(/C=C/c2nc3ccccc3c(=O)n2-c2ccc(C(=O)O)cc2)cc1 | - | - | - | - | - | -
O=C(NCC1CCCO1)c1cccc(S(=O)(=O)N2CCOCC2)c1 (configuration not stated) | - | - | - | - | . | .
O=c1cc(O)c2c(=O)n(Cc3ccccc3)c3ccccc3c2o1 | - | - | - | - | . | .
O=C(NCc1ccccc1Cl)C1CCCN(S(=O)(=O)c2cccc3nonc23)C1 (configuration not stated) | - | - | - | - | - | -
CCOC(=O)N1CCN(C(=O)C(=O)c2cn(CC(=O)N3CCCCCC3)c3ccccc23)CC1 | - | - | - | - | . | .
COc1cccc(CN2CC(C(=O)NCCCCc3ccccn3)CCC2=O)c1 (configuration not stated) | - | - | - | - | . | .
COc1ccc(C(=O)Nc2ccc(Nc3ccccc3)cc2)cc1OC | - | - | 86 | - | - | -
SMILES | Yeast superoxide | Efflux pump mplx | GRK2 aptamer HTS | ATG4B inhibitor | GRK2 CP1 | Aptamer quench SP | others
O=C(Nc1cccc(-c2nc3ncccc3o2)c1)c1sc2cc(Cl)ccc2c1Cl | - | - | 75.0 | - | - | -
COc1ccc(/C=C(\NC(=O)c2ccccc2)C(=O)N2CCCCC2)cc1OC | - | - | - | - | . | .
COc1cc2c(cc1OC)CN(C(=O)CCOc1ccccc1)CC2 | - | - | - | - | . | .
CC1Cc2cc(S(=O)(=O)NCc3ccccc3)ccc2N1C(=O)C1CC1 (configuration not stated) | - | - | - | - | . | .
Cc1nnc(SCc2c(Cl)cccc2Cl)n(N)c1=O | - | - | 61 | - | - | -
COC(=O)c1cc(C(=O)Nc2nnc(C3CC3)s2)cc([N+](=O)[O-])c1 | - | - | - | - | . | .
COc1ccccc1-c1nc(S(=O)(=O)c2ccccc2)c(N2CCCCC2)o1 | - | - | - | - | . | .
Cc1ccc(S(=O)(=O)N2CCCC(C(=O)N3CCN(c4ccccc4)CC3)C2)cc1 (configuration not stated) | - | - | - | - | . | .
Cc1nnc(C)c2c(C)n(Cc3ccc4c(c3)OCO4)c(C)c12 | - | - | 64 | - | - | -
Cc1cc(C(=O)NCc2ccc(F)cc2)c2ccccc2n1 | - | - | - | - | . | .
Cc1ccccc1-n1ccnc1SCC(=O)NCc1ccco1 | - | - | - | - | . | .
CCOC(=O)CC(=O)CSc1ccc2nnc(-c3ccc(C)cc3)n2n1 | - | - | 100 | - | - | -
Cc1ccc(S(=O)(=O)NCCOC(=O)Nc2sc(=S)n(C)c2C)cc1 | - | - | 96.0 | - | - | -
CCCC(=O)NC1=C(C#N)C2(CCCC2)Cc2ccccc21 | - | - | 58.0 | - | - | -
Cn1c(N2CCN(C(=O)Nc3ccc(C(F)(F)F)cc3)CC2)nc2ccccc21 | - | - | - | - | - | -
CC(Oc1ccccc1)C(=O)N1CCN(c2ccc(N3CCCCCC3)nn2)CC1 (configuration not stated) | - | - | - | - | . | .
Oc1ccc(C[C@H]2CNCCN2CCc2cc(C(F)(F)F)cc(C(F)(F)F)c2)cc1 | - | - | 44.0 | - | . | . | GRK2 confirm 2=-;FAM quench CP2=-
C/C(=N\OCc1ccccc1C#N)c1cc2ccccc2o1 | - | - | 47.0 | - | - | -
CCOc1cc(S(=O)(=O)N2CCN=C2Cc2ccccc2)ccc1F | - | - | 44.0 | - | . | . | GRK2 confirm 2=-;FAM quench CP2=-
Cc1c(Cl)cccc1Nc1ncccc1C(=O)O | - | - | - | - | . | .
Cc1cc(C)cc(C(=O)Nc2cccnc2)c1 | - | - | 82.0 | - | - | -
O=C(c1coc(=O)c(Br)c1)N1CCOCC1 | . | . | . | - | . | .
Cn1nc(C(F)(F)F)c(C(=O)Nc2ccc(F)cc2F)c1Cl | - | - | 47 | - | - | -
CC(=O)Nc1ccc(N=Cc2c(O)c(C(=O)Nc3ccccc3)cc3ccccc23)cc1 | - | - | - | - | . | .
CCCCC(OC(=O)c1ccco1)C(=O)NCc1ccc(C)cc1 (configuration not stated) | - | - | - | - | . | .

Source: PubChem BioAssay (several laboratories)
